From PubChem BioAssay AID1619 (SRMLSC, 2009)
About 830 (0.38%) of roughly 220,000 compounds were called active.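 How the source made its calls: active means compound inhibiting the enzyme by more than half at any dose during confirmatory dose-response retesting; inconclusive means strong single-dose inhibitors picked by rank but not retested; inactive means the rest.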 Not all results are given here. Potency and affinity values are given separately.

The compounds below were run against Leucine aminopeptidase (Plasmodium falciparum (isolate 3D7)) (UniProt Q8IL11) (assay: P. falciparum M17LAP inhibitors, primary screen, biochemical, fluorogenic H-Leu-NHMec substrate, 1536-well (AID 1619;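 further: plate controls were full reaction with DMSO carrier for no effect and no enzyme background for full effect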)). Details: recombinant M17LAP, H-Leu-NHMec fluorogenic kinetic assay; at 30 µM; active compounds read high.
Sequence of Leucine aminopeptidase (Plasmodium falciparum (isolate 3D7)) (Q8IL11 whole entry, looked up): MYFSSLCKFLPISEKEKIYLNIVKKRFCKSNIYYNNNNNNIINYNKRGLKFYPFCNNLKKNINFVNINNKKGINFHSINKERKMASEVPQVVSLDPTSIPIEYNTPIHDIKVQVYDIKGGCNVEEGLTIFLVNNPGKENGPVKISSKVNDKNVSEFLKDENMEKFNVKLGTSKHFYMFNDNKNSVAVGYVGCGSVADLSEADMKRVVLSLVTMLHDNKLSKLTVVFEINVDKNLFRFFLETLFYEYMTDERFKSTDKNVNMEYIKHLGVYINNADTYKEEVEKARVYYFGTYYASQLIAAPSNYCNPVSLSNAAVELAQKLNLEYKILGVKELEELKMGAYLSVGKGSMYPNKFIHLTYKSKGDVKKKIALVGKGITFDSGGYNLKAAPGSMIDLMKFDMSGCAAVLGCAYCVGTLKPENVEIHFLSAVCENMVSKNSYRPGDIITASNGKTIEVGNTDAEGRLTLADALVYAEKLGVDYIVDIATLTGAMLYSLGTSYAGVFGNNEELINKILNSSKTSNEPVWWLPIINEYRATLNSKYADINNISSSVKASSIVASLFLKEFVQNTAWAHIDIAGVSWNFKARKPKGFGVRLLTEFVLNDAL

inhibition, inactive:
COc1cc2c(cc1OC)CN(C(=S)Nc1ccc(Cl)cc1)CC2 1.81%, CC1CN(C(=O)N2CCOCC2)CCN1C(=O)N1CCOCC1 (stereo not drawn) -0.08%, CCOC(=O)c1cc(-c2csc(-c3ccc(C(F)(F)F)cc3)n2)on1 -0.99%, O=C(NCCCO)/C(=C\C=C\c1ccccc1)NC(=O)c1ccccc1Cl 18.5%, C=CCNC(=O)/C(=C\C=C\c1ccccc1)NC(=O)c1ccccc1Cl -0.22%, CCc1ccc(C(=O)CSc2nc3cc(S(=O)(=O)N4CCOCC4)ccc3n2CC)cc1 16.6%, O=C(CCSc1ccccc1)NCCSCc1ccco1 22.2%, CCOC(=O)c1oc2c(C)c(O)ccc2c(=O)c1-c1nncn1-c1ccccc1 17.4%, Cc1oc2c(C)c(O)ccc2c(=O)c1-c1nncn1-c1ccccc1 5.69%, CSc1cccc(NC(=O)C2CCN(S(=O)(=O)c3ccc(F)cc3)CC2)c1 -0.52%, COc1cccc(C(=O)NCC2CCN(c3ccc(S(=O)(=O)N4CCOCC4)cc3)CC2)c1 4%, CN(C)S(=O)(=O)c1ccc(C(=O)NC(=O)CSc2ccccc2)cc1 6.97%, C/C(=N\NC(=O)C1=NNC(=O)C1C)c1cccs1 (stereo not drawn) 24.2%, CC1=NNC(=O)C1CC(=O)N/N=C/c1cccs1 (stereo not drawn) 5.62%, CC1=NNC(=O)C1CC(=O)N/N=C/c1ccncc1 (stereo not drawn) -2.88%, CC1=NNC(=O)C1CC(=O)N/N=C/c1ccc(C)o1 (stereo not drawn) 5.16%, Cc1ccc(/C=C/C(=O)NCCCc2ccccc2)cc1 -0.31%, CCc1ccccc1NC(=O)CC1S/C(=N\c2nccs2)N(CC)C1=O (stereo not drawn) 0.04%, COc1cc(NC(=O)CSc2nnc3c(C)cc4c(C)ccc(C)c4n23)c(C(=O)O)cc1OC 3.38%, CCc1cc2ccc(C)cc2nc1SCC(=O)Nc1cc(C)on1 -2.5%, CCc1cc2cc3c(cc2nc1SCC(=O)Nc1cc(C)on1)OCO3 7.57%, CCc1cc2ccc(C)cc2nc1SCC(=O)Nc1c[nH]c(=O)[nH]c1=O 21.2%, CCc1cc2cc3c(cc2nc1SCC(=O)Nc1nccs1)OCO3 -1.06%, CCc1ccc2c(c1)cc(C)c1nnc(SCC(=O)Nc3cc(OC)c(OC)cc3C(=O)O)n12 7.71%, COc1ccc2cc(C)c(SCC(=O)Nc3cc(C)on3)nc2c1 -7.8%, Cc1ccc2cc(C)c(SCC(=O)Nc3ccc(S(=O)(=O)N4CCCC4)cc3)nc2c1 -14.9%, Cc1ccccc1OCCCCn1c(CO)nc2ccccc21 5.4%, CN(Cc1ccccc1)C(=O)Cn1c(=O)oc2cc(S(=O)(=O)NCc3ccccc3)ccc21 -8.79%, Nc1cc(=O)[nH]c(SCC(=O)Nc2ccc(S(=O)(=O)N3CCCCC3)cc2)n1 10.7%, CCOc1ccc(N2C(=O)CC(NCCc3ccncc3)C2=O)cc1 (stereo not drawn) 3.75%, CN1CC(=O)N(CCOc2ccccc2)C1=O 5.27%, CN1CCN(c2ccccc2NC(=O)c2cccc([N+](=O)[O-])c2)CC1 -3.18%, C/C(=N/NC(=O)Cn1nc2ccccc2n1)c1ccc(F)cc1 13.8%, CC(C)c1nc(SCC(=O)N2CCCc3ccccc32)c2c(=O)n(C)c(=O)n(C)c2n1 -8.79%, Cc1c(CN2CCC(CO)(CC3CCCCO3)CC2)cnn1C (stereo not drawn) -3.19%, Cc1ccc(OCC(=O)N2N=C(C(F)(F)F)CC2(O)C(C)(C)C)cc1C (stereo not drawn) -0.9%, CCCCSc1nc(O)cc(=O)n1CC 16%, CCOC(=O)c1sc(NS(=O)(=O)c2ccccc2)nc1C 23.4%, Cc1ccc(S(=O)(=O)Nc2nc(C)c(C(=O)NN)s2)cc1 18.9%, Cc1ccc(C(=O)Nc2ccc(F)cc2)o1 7.81%, O=C(Nc1ccc2c(c1)OCCO2)C1CCC1 -5.9%, CC1=C(C)CC(C(=O)Nc2ccc3c(c2)OCO3)C(C(=O)O)C1 (stereo not drawn) 8.14%, O=C(Nc1ccc2c(c1)OCCO2)NC1CCCCC1 53.6%, O=C(O)CCNc1ccc2c(c1)OCCO2 13.7%, O=C(Nc1ccc2c(c1)OCCO2)C1CC1c1ccccc1 (stereo not drawn) -1.74%, O=C(O)CCCCCNS(=O)(=O)c1ccc2c(c1)OCCO2 -3.71%, O=C(c1cc(-c2ccc(F)cc2)on1)N1CCCc2ccccc21 1.4%, CCCCOCCCNC(=O)C1CCCCC1 -2.13%, C=CCn1cnc2c(nnn2-c2ccc(Cl)cc2)c1=O 1.25%, CCCCc1ccc(NC(=O)CC(C)=O)cc1 7.92%, Cc1c(Cl)cccc1NC(=O)CSCC(N)=O -1.74%, Cc1c(Cl)cccc1NC(=O)CSC(N)=O 3.23%, O=C(CSCc1cc(=O)[nH][nH]1)Nc1ccc(F)cc1 5.96%, O=C(Nc1ccc(F)cc1F)N1CCC(c2nc3ccccc3o2)CC1 2.14%, CCOCCCn1c(=S)[nH]c2cc(C(=O)NCC(OC)OC)ccc2c1=O 1.45%, Cc1cc(OCC(=O)N2CCOCC2)ccc1NC(=O)C1CCCCC1 5.24%, O=C(OCC(=O)N1CCN(C(=O)c2ccco2)CC1)c1ccccc1OCc1ccccc1 7.24%, NC(=O)COC(=O)c1ccccc1OCc1ccccc1 13.1%, CC(c1ccccc1)n1c(-c2cccs2)nc2c(c(=O)c3ccccc3n2C)c1=O (stereo not drawn) 7.83%, CCOc1ccc(C(C(=O)Nc2ccc(F)cc2)N(C(=O)Cn2nnc3ccccc32)C2CC2)cc1 (stereo not drawn) 6.8%, CC1CCC2(CC1)NC(=O)N(CC(=O)Nc1ccc3c(c1)CCC3)C2=O (stereo not drawn) -3.16%, O=C(CN1CCCCC1)Nc1ccc(N2CCCCCC2)cc1 43.3%, CC1CCC2(CC1)NC(=O)N(CC(=O)NC(=O)Nc1ccc3c(c1)OCCO3)C2=O (stereo not drawn) 2.34%, O=C(CCN1C(=O)C2C3C=CC(C3)C2C1=O)Nc1ccc2c(c1)OCO2 (stereo not drawn) -8.11%, CC1CCCCC12NC(=O)N(CC(=O)Nc1ccc(N3CCOCC3)cc1)C2=O (stereo not drawn) 22%, O=C(CN1C(=O)NC2(CCCCC2)C1=O)Nc1ccc(N2CCOCC2)cc1 29.2%, CC1CCCCN1CC(=O)Nc1ccc(N2CCCCCC2)cc1 (stereo not drawn) 37.6%, O=C(CN1C(=O)C2C3C=CC(C3)C2C1=O)Nc1ccc(F)cc1 (stereo not drawn) -2.69%
